Screens as filed in PubChem BioAssay.
KB-3-1 tox: qHTS assay for MDR1-selective chemotherapeutics: Primary screen using the parental adenocarcinoma cell KB-3-1; KB-3-1 viability, CellTiter-Glo ATP luminescence, 72 h; actives 1.4% (n = 400,000); Potency, µM (doses to about 46.1 µM), most hits filed as cytotoxic; note: % is set by controls: 0 for no effect and ±100 for the full control effect; nearly all actives have a fitted effect of over 60% in size
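KB-3-1 cells, DMEM (no phenol red) + 10% FBS; compound by pin transfer, 72 h, 37 °C. Readout: CellTiter-Glo luminescence after 10 min. Data normalized, curve-fitted.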
KB-V1 cytotox: qHTS assay for MDR1-selective chemotherapeutics: Primary screen using the drug-selected MDR subline cells KB-V1; Potency, µM (top dose mostly 46.1 µM), usual class: cytotoxic; KB-V1 MDR cells viability, CellTiter-Glo, 72 h; actives 3.4% (n = 400,000); note: % is set by controls: 0 for no effect and ±100 for the full control effect; nearly all actives have a fitted effect of over 60% in size
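qHTS viability screen in drug-selected KB-V1 MDR cells: 72 h compound treatment at 37 degrees C, ATP luminescence end point.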
SW480 rerep: A quantitative high throughput screen for small molecules that induce DNA re-replication in SW480 colon adenocarcinoma cells; actives 1.8% (n = 340,000); SW480 DNA re-replication, Hoechst DNA content imaging, 48 h; Potency, µM (series often up to 46.1 µM), for inactives: at the highest dose re-replication activation, usual class: activators; note: % of control where 0% means no effect; nearly all actives have a fitted effect of over 55% in size
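250 cells/well; 23 nL cpd via pin tool; 48 hr, 37 C, 5% CO2; Hoechst 40 min; imager read of total nuclear intensity, ex 405/em 500-530 nm.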
HT1080 IDH1KD tx: qHTS for induction of synthetic lethality in tumor cells producing 2HG: qHTS for the HT-1080-IDH1KD cell line. actives 2% (n = 360,000). HT-1080 IDH1 knockdown viability, ATP luminescence, 48 h. Potency, µM (doses to about 46.1 µM), for inactives: at the top dose activity, negative = toxicity, actives largely listed as cytotoxic. AID 686971, 2013;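 note: 0% = DMSO wells and -100% = cell-free medium wells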
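Using the IDH1-knockdown HT-1080 line run in the same batch and compound series as the NT line, viability after 48 h at 37 °C was determined by CellTiter-Glo luminescence and expressed as % activity.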
HT1080-NT tox: qHTS for induction of synthetic lethality in tumor cells producing 2HG: qHTS for the HT-1080-NT fibrosarcoma cell line. actives 1.6% (n = 360,000). Potency, µM (doses to about 46.1 µM), inactives show at the top dose activity, negative = less viability, usual class: cytotoxic. AID 686970, 2013. HT-1080-NT fibrosarcoma viability, CellTiter-Glo ATP luminescence, 48 h;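 note: NT is the 2HG producing partner of a matched IDH1 knockdown line; 0% = DMSO-treated cells and -100% = media-only wells without cells; nearly all actives have a fitted effect of over 55% in size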
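HT-1080-NT fibrosarcoma cells (2HG-overproducing), 750 cells/well in RPMI with 5% FBS, dosed after 2 h and incubated 48 h at 37C. CellTiter-Glo luminescence normalized to DMSO and no-cell wells; concentration-response curves fitted and classed.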
MCF10A rereplic: A quantitative high throughput screen for small molecules that induce DNA re-replication in MCF 10a normal breast cells | Potency, µM (highest dose often 46.1 µM), for the others: at the highest dose activity, positive = re-replication, most hits filed as activators | actives 2.9% (n = 350,000) | MCF 10A DNA re-replication, Hoechst nuclear intensity, 48 h; note: % of control where 0% means no effect; nearly all actives have a fitted effect of over 50% in size
Numbers without * were called inactive; i = inactive; ? = inconclusive; . = no result shown; [ ] = remark or other dose. The list is not random: actives were taken first. Their share in the collection is about 7.9%. Calls come from the whole dose curve; as a rule, active = well fitted curve in the direction sought with a large enough effect; inconclusive = small, poorly fitted or top-dose-only effect, or another doubt; inactive = no such curve, though single readings can be large; an effect the other way counts as inactive or inconclusive. Potency is the fitted concentration of half-maximal effect.

SMILES | KB-3-1 tox | KB-V1 cytotox | SW480 rerep | HT1080 IDH1KD tx | HT1080-NT tox | MCF10A rereplic
COc1ccc(-c2csc3ncnc(NCCN4CCOCC4)c23)cc1 | ? | ? | ? | 21µM* | 23µM* | ?
CCCS(=O)(=O)NCCc1cc2c(OC)ccc(OC)c2[nH]c1=O | i | ? | -5% | 16% | 12% | -7%
O=C(Cn1c2ccccc2c(=O)c2cc([N+](=O)[O-])ccc21)Nc1ccccc1Cl | i | i | 16µM* | 6% | 0% | ?
COc1ccc(Cl)cc1C(=O)Nc1nnc2n1CCS2 | i | i | . | . | . | .
C=CCOc1c(Br)cc(C2C3=C(CCCC3=O)N(C)C3=C2C(=O)CCC3)cc1OCC | i | i | 23µM* | 7% | 2% | -3%
COc1cc2c3c(c1OC)-c1cc4c(cc1CC3(C#N)N(C(=O)c1ccccc1)CC2)OCO4 (centres undefined) | i | 3.3µM* | 0% | -6% | 2% | 10%
CCOC(=O)c1cc2c(=O)n3cccc(C)c3nc2n(Cc2ccco2)c1=NC(=O)c1ccc(C)cc1 | i | i | -8% | 7% | 6% | -1%
Cc1ccccc1NC(=O)Cc1nnc(SCC(=O)NC2=NCCS2)n1C | i | i | 25% | 2% | -17% | ?
CCOC(=O)C1CCCN(C(=O)c2cc(OC)ccc2Br)CC1 (centres undefined) | i | i | . | 20% | 29% | .
Nc1nc(SCC(=O)NCc2ccco2)[nH]c(=O)c1-c1ccccc1 | i | i | ? | 14% | -3% | 27%
O=C(CSc1ccc2c(c1)OCCO2)Nc1ncc(Cl)cc1Cl | i | 21µM* | -7% | -10% | 2% | -1%
Cc1ccc(C)c(Nc2nc3nonc3nc2Nc2cccc(C)c2C)c1 | 21µM* | ? | . | . | . | .
CCC(O)c1ccccc1 (centres undefined) | . | . | 2% | . | . | 1%
COc1cc(NC(=O)C(C)Oc2ccccc2)c(OC)cc1NC(=O)c1ccccc1 (centres undefined) | . | . | 20% | -11% | -2% | 30%
C[C@]12CC[C@@H]3c4ccc(O)cc4CC[C@H]3[C@@H]1C[C@@H](O)[C@@H]2O | i | ? | 12% | -13% | 7% | ?
COc1ccc(-c2cn3nc(N4CCCC(C(=O)Nc5ccccc5F)C4)sc3n2)cc1 (centres undefined) | i | i | . | . | . | .
CCCCOC(=O)CSC1=C(C#N)C(c2ccc3c(c2)OCO3)CC(=O)N1 (centres undefined) | i | i | -3% | 2% | -1% | 1%
N#Cc1c(NC(=O)c2ccccc2Cl)n(Cc2ccccc2)c2nc3ccccc3nc12 | ? | ? | 11µM* | ? | ? | ?
COc1ccc(S(=O)(=O)N2CCN(CCC(=O)Nc3ccc(F)cc3)CC2)cc1 | ? | 5.2µM* | ? | -2% | -1% | 8%
Nc1nccc(-c2nn(-c3ccc(Cl)cc3)ccc2=O)n1 | i | i | -3% | 1% | 6% | 1%
CC(C)(C)OC(=O)N1CCC(c2c(C(=O)N3CCC(c4ccccc4)C3)cnn2-c2ccc(Cl)cc2)CC1 (centres undefined) | i | i | . | . | . | .
CCc1ccccc1NC(=O)CN(C)C(=O)CSc1nn(-c2ccccc2)c(=S)s1 | i | i | ? | 5% | 4% | -7%
COc1ccc(C2SCCN2C(=S)Nc2ccc(Cl)cc2)cc1 (centres undefined) | ? | 23µM* | 4% | -2% | -6% | -2%
O=C(COC(=O)c1cc(=O)[nH]c2ccccc12)NCc1ccc(Cl)cc1 | i | i | -1% | 7% | 13% | 9%
Cc1cc(C)cc(NC(=O)Cn2nnc(C(=O)Nc3cc(C)cc(C)c3)c2N)c1 | i | i | . | . | . | .
SMILES | KB-3-1 tox | KB-V1 cytotox | SW480 rerep | HT1080 IDH1KD tx | HT1080-NT tox | MCF10A rereplic
COc1ccc(C2CC(c3ccccc3)=NN2C(=O)COC(=O)c2cccc(S(=O)(=O)N(C)C)c2)cc1 (centres undefined) | i | 3.7µM* | -1% | -4% | -11% | -1%
COC(=O)c1cn(C(=O)c2ccc(OC)cc2)c2ccccc12 | ? | i | 2.3µM* | 4.6µM* | ? | 5.8µM*
CC(C)Cn1cc(C(=O)NCCCN2CCC(C)CC2)c2c3ccccc3n(C)c2c1=O | i | i | -4% | 12% | 2% | 0%
CCN(CC)C(=O)[C@H]1C[C@H](CC(=O)NCC23CC4CC(CC(C4)C2)C3)C(=O)N2CCc3c([nH]c4ccc(Cl)cc34)[C@]12C | i | ? | 15µM* | 1% | -1% | 3%
O=C(O)C1(Nc2ccccc2Cl)CCCC1 | i | i | -5% | 12% | 18% | 3%
CN(C)CCCCOc1ccc(F)cc1 | i | i | -24% | 11% | 14% | 2%
Cc1cccc(Nc2nc(N)nc(CN3CCC(C(N)=O)CC3)n2)c1C | i | i | -3% | 13% | 13% | 0%
CCOc1ccc(NS(=O)(=O)c2ccc(NC(=S)NC(=O)CC(C)C)cc2)cc1 | i | ? | ? | -5%[9.24 µM] | ? | ?
CCCC(C)C(=O)Nc1nc(C)c(-c2csc(Nc3ccccc3OC)n2)s1 (centres undefined) | i | i | 7% | 0% | 2% | 21µM*
Cc1ccc(NC(=O)Cn2c(=O)n(CC(=O)NCCc3ccccc3)c(=O)c3ccccc32)cc1 | i | ? | . | . | . | .
CC(C)(C)c1ccc(S(=O)(=O)N(CCCN2CCOCC2)Cc2cccs2)cc1 | i | i | ? | ? | ? | 5.8µM*
COc1ccc(CNC(=O)Nc2nc(C(N)CCc3ccccc3)cs2)cc1 (centres undefined) | ? | i | . | ? | 18µM* | .
Cc1ccc(C(=O)Nc2ccc(Cl)cc2C)c(Cl)c1 | i | 16µM* | 3% | -2% | 20% | 11%
